Experimental data: paper PMC7862700, “An all-to-all approach to the identification of sequence-specific readers for epigenetic DNA modifications on cytosine”

Assays:
Assay in all cases: DAPPL (digital affinity profiling via proximity ligation, sequencing); 10 mM Tris-HCl pH 7.5, 50 mM NaCl, 1 mM DTT, 4% glycerol, room temperature, 30 min; GST-TFs on glutathione beads, 16-mer random dsDNA library, 0.1% formaldehyde crosslink after washing; high values mean tight binding
[1] = biological target: T1, FLI1 (Homo sapiens, UniProt Q01543 1-452); conditions: protein: recombinant; tags: N-terminal GST; dsDNA, one strand shown
T1 sequence: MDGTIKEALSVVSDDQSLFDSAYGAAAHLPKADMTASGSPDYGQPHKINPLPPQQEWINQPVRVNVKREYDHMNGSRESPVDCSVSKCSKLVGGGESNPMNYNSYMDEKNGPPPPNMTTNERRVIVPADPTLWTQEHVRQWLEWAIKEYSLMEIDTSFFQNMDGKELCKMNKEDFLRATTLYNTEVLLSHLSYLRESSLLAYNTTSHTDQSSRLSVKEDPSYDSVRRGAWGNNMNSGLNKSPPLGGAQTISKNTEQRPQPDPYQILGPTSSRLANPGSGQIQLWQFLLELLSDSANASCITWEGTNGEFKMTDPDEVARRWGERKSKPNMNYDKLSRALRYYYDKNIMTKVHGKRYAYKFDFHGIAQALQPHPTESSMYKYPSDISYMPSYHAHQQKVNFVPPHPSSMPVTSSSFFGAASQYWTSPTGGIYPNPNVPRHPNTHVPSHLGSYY
Summary of the method: (§1)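 Sequencing on an Illumina NextSeq500 followed washing, crosslinking with 0.1% formaldehyde, proximity ligation (BsaI/T4 ligase, 1 h, 37 °C) and PCR amplification of pools that had been incubated for 30 min at room temperature with 200 nmole of a random double-stranded 16-mer DNA library in Tris/NaCl/DTT/glycerol buffer. Each pool held DNA-barcoded human transcription factors, expressed in yeast as GST fusions and captured on glutathione beads, plus a tag-only sample. Binding signal is a hexamer's read frequency for a factor divided by its frequency in the tag-only sample.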

[2] = biological target: T2, ELK1 (Homo sapiens, UniProt P19419 1-428); conditions: protein: recombinant; tags: N-terminal GST; dsDNA, one strand shown
T2 sequence: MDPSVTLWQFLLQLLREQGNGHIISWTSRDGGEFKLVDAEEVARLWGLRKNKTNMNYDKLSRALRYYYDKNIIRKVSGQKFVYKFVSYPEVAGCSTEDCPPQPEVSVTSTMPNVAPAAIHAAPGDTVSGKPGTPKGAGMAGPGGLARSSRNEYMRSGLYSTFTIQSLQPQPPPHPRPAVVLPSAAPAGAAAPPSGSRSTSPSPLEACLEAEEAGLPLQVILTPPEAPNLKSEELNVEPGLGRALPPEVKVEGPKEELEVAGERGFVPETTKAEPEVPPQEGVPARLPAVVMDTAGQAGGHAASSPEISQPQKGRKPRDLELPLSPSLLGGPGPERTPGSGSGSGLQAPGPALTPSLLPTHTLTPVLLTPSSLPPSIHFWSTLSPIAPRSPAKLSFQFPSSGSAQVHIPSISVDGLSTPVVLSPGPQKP
Summary of the method: as §1

[3] = biological target: T3, GABPA (Homo sapiens, UniProt Q06546 1-454); conditions: protein: recombinant; tags: N-terminal GST; dsDNA, one strand shown
T3 sequence: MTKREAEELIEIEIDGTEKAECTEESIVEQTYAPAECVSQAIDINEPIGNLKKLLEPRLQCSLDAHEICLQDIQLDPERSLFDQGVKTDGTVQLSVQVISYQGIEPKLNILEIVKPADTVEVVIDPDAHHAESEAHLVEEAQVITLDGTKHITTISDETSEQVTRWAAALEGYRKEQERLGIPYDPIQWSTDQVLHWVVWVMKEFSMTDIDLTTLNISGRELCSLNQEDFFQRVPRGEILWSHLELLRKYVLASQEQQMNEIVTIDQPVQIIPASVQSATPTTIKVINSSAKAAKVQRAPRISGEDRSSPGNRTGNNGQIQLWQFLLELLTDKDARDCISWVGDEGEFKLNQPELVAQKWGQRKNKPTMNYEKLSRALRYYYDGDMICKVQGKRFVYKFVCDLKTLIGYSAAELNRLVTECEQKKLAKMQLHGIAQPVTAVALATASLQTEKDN
Summary of the method: as §1

[4] = biological target: T4, ERG (Homo sapiens, UniProt P11308 1-479); conditions: protein: recombinant; tags: N-terminal GST; dsDNA, one strand shown
T4 sequence: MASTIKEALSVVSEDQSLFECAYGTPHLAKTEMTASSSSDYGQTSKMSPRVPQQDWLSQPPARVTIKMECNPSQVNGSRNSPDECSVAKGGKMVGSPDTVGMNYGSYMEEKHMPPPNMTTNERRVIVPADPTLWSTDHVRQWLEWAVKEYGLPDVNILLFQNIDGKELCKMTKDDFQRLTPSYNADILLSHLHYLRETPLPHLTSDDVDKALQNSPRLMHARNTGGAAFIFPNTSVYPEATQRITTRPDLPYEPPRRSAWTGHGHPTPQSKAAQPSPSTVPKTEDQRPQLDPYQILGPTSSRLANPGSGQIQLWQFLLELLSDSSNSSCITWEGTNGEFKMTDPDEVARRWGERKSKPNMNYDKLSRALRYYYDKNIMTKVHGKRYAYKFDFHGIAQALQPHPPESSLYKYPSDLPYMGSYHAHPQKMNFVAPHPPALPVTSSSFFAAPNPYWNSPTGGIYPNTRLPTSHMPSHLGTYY
Summary of the method: as §1

[5] = biological target: ELF1 (Homo sapiens, UniProt P32519 1-619); conditions: protein: recombinant; tags: N-terminal GST; dsDNA, one strand shown
Summary of the method: as §1

[6] = biological target: T5, EHF (Homo sapiens, UniProt Q9NZC4 1-300); conditions: protein: recombinant; tags: N-terminal GST; dsDNA, one strand shown
T5 sequence: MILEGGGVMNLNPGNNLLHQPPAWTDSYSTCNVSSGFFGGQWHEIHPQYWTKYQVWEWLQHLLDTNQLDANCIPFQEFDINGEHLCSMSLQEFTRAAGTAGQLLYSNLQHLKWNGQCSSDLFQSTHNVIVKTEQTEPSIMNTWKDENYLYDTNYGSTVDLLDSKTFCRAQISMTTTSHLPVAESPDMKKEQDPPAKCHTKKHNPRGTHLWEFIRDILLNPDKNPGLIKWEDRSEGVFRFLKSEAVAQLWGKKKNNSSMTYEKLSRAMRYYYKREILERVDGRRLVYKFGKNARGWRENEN
Summary of the method: as §1

[7] = biological target: SPI1 (Homo sapiens, UniProt P17947 1-270); conditions: protein: recombinant; tags: N-terminal GST; dsDNA, one strand shown
Summary of the method: as §1

[8] = biological target: SPIB (Homo sapiens, UniProt Q01892 1-262); conditions: protein: recombinant; tags: N-terminal GST; dsDNA, one strand shown
Summary of the method: as §1

[9] = biological target: T6, ELK3 (Homo sapiens, UniProt P41970 1-407); conditions: protein: recombinant; tags: N-terminal GST; dsDNA, one strand shown
T6 sequence: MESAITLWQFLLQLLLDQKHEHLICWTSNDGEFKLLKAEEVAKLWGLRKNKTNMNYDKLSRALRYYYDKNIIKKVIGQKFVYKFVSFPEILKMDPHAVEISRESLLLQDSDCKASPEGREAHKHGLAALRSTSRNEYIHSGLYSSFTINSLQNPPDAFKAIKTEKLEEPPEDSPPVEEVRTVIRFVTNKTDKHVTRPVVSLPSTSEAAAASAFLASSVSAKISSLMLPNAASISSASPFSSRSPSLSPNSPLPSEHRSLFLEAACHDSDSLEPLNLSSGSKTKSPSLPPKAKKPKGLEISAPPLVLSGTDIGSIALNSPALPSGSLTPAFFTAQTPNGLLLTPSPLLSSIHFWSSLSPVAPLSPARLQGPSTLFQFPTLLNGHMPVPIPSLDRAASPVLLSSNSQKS
Summary of the method: as §1

[10] = biological target: T7, FEV (Homo sapiens, UniProt Q99581 1-238); conditions: protein: recombinant; tags: N-terminal GST; dsDNA, one strand shown
T7 sequence: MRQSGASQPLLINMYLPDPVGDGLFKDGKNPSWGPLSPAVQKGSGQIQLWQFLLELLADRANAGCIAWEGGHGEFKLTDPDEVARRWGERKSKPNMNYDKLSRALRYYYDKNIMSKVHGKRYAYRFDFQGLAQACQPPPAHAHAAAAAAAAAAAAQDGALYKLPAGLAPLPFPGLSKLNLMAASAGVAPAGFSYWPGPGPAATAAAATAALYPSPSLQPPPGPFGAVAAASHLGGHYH
Summary of the method: as §1

[11] = biological target: ETV5 (Homo sapiens, UniProt P41161 1-510); conditions: protein: recombinant; tags: N-terminal GST; dsDNA, one strand shown
Summary of the method: as §1

[12] = biological target: HSF1 (Homo sapiens, UniProt Q00613 1-529); conditions: protein: recombinant; tags: N-terminal GST; chain copies: 3; dsDNA, one strand shown
Summary of the method: as §1

[13] = biological target: T8, SPIC (Homo sapiens, UniProt Q8N5J4 1-248); conditions: protein: recombinant; tags: N-terminal GST; dsDNA, one strand shown
T8 sequence: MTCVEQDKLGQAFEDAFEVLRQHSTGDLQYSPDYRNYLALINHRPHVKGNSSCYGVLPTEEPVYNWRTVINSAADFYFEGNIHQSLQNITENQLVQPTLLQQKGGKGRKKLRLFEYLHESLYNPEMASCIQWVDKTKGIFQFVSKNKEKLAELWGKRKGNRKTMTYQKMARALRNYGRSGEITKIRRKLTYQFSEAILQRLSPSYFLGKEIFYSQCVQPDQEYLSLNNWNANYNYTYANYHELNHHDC
Summary of the method: as §1

[14] = biological target: ELF4 (Homo sapiens, UniProt Q99607 1-663); conditions: protein: recombinant; tags: N-terminal GST; dsDNA, one strand shown
Summary of the method: as §1

[15] = biological target: T9, ELK4 (Homo sapiens, UniProt P28324-2 1-405); conditions: protein: recombinant; tags: N-terminal GST; dsDNA, one strand shown
T9 sequence: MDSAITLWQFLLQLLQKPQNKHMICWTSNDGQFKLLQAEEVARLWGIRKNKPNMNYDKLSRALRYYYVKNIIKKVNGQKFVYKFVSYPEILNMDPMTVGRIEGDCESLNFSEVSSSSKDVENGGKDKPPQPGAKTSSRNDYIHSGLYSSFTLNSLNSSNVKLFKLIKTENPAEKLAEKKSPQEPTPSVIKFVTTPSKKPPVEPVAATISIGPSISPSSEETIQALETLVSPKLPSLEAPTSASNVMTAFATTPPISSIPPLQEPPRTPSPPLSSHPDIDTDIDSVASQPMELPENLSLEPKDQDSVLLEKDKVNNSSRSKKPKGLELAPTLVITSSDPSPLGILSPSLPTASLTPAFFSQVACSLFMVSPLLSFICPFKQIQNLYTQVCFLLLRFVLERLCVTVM
Summary of the method: as §1

[16] = biological target: T10, ETV2 (Homo sapiens, UniProt O00321 1-342); conditions: protein: recombinant; tags: N-terminal GST; dsDNA, one strand shown
T10 sequence: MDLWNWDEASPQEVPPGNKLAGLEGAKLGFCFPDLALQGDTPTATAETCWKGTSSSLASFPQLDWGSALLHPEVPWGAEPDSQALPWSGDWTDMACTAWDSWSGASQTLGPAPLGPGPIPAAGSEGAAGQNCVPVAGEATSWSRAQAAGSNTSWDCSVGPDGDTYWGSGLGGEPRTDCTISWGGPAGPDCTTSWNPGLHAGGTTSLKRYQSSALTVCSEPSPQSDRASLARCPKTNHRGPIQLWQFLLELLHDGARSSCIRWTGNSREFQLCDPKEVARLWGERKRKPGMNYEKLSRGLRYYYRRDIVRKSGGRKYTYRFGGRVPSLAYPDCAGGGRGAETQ
Summary of the method: as §1

[17] = biological target: T11, ELF3 (Homo sapiens, UniProt P78545 1-371); conditions: protein: recombinant; tags: N-terminal GST; dsDNA, one strand shown
T11 sequence: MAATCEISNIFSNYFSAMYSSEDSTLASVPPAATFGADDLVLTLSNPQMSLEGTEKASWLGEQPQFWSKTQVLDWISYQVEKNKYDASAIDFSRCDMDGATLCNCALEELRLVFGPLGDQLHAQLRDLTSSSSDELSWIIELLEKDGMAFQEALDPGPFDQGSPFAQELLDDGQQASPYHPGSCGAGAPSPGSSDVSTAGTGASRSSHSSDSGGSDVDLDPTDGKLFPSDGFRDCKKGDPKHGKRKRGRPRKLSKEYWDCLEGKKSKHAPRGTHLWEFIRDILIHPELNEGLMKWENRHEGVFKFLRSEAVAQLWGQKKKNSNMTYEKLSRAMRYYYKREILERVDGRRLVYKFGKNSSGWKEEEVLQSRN
Summary of the method: as §1

[18] = biological target: CRX (Homo sapiens, UniProt O43186 1-299); conditions: protein: recombinant; tags: N-terminal GST; dsDNA, one strand shown
Summary of the method: as §1

[19] = biological target: ETV1 (Homo sapiens, UniProt P50549 1-477); conditions: protein: recombinant; tags: N-terminal GST; dsDNA, one strand shown
Summary of the method: as §1

Sequence of ELF1 (P32519 whole entry): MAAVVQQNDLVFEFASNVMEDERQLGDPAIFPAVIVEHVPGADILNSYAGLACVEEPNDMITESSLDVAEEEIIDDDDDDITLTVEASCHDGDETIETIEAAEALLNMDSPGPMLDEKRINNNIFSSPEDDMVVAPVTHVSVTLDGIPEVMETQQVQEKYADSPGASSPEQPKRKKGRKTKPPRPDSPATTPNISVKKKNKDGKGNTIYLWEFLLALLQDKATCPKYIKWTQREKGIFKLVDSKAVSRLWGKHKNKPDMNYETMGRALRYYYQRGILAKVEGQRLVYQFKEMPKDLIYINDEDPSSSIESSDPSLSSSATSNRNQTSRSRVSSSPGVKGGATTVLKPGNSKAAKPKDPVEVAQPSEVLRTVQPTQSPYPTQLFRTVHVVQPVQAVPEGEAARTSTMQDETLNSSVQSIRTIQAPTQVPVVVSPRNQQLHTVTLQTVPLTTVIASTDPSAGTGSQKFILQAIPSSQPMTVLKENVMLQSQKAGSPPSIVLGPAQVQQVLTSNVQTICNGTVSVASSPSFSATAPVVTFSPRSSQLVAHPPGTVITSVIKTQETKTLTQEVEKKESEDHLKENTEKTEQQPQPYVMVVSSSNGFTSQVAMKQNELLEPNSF
Sequence of ELF4 (Q99607 whole entry): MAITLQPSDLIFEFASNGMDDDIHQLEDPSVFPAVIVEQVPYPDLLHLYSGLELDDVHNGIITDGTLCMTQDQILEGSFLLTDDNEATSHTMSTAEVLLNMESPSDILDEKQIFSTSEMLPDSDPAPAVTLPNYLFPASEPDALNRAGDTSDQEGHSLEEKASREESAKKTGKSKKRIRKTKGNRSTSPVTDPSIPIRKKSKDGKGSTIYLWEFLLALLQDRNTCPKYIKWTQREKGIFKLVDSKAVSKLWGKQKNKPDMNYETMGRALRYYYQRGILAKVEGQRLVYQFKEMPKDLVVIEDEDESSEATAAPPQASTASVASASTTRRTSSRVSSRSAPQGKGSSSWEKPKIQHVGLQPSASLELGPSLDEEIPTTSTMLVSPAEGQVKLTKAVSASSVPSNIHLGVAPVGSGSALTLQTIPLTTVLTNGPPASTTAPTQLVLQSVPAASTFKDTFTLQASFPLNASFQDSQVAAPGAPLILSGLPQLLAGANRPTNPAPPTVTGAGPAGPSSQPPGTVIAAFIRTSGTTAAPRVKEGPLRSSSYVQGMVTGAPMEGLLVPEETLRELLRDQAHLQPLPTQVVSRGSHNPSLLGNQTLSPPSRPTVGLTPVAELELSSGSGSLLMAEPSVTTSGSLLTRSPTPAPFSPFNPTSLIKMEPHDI
Sequence of ETV1 (P50549 whole entry): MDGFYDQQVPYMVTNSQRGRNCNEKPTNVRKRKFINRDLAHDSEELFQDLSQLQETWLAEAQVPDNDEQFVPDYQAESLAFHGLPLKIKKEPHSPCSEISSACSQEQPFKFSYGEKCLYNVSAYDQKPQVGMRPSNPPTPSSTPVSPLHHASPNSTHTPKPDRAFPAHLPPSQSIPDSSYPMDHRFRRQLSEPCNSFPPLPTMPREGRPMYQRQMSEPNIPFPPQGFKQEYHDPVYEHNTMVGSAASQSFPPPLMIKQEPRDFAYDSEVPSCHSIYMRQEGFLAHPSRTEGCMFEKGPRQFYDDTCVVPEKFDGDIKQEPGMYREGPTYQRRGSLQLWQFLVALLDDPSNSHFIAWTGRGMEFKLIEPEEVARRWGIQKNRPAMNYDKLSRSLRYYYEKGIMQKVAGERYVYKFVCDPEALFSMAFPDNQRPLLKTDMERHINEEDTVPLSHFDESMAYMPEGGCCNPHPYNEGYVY
Sequence of HSF1 (Q00613 whole entry): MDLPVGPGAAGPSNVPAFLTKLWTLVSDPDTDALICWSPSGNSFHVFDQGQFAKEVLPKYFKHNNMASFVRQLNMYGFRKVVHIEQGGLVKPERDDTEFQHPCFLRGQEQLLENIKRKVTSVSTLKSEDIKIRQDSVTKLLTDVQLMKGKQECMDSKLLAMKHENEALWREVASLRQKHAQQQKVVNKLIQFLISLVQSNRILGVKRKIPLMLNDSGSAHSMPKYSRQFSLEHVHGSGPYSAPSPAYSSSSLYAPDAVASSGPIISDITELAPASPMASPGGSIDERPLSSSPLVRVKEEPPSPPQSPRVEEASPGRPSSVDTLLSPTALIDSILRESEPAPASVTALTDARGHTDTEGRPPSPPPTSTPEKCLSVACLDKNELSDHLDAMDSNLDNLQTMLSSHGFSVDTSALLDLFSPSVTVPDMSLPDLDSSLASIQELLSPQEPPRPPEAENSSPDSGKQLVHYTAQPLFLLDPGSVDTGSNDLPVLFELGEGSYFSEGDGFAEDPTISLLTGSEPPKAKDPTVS
Sequence of SPIB (Q01892 whole entry): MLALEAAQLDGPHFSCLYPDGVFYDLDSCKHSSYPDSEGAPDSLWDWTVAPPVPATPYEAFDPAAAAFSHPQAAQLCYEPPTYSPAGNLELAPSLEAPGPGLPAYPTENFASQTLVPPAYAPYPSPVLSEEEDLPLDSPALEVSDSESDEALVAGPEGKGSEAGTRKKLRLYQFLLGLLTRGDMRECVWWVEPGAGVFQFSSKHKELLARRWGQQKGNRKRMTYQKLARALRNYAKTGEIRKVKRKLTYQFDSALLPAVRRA
Sequence of ETV5 (P41161 whole entry): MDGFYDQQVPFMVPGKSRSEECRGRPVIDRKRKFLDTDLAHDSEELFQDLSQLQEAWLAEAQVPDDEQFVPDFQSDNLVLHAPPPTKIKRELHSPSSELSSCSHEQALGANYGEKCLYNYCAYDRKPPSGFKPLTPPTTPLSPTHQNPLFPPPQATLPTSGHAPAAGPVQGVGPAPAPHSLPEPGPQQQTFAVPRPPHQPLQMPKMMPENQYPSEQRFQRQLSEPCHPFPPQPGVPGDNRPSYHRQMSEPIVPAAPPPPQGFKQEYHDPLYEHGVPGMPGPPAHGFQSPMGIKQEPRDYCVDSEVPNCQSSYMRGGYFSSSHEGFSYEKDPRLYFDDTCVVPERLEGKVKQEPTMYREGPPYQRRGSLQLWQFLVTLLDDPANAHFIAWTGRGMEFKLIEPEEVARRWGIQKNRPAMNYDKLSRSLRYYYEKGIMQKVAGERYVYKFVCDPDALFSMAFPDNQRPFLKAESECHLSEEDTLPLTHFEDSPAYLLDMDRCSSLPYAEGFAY
Sequence of CRX (O43186 whole entry): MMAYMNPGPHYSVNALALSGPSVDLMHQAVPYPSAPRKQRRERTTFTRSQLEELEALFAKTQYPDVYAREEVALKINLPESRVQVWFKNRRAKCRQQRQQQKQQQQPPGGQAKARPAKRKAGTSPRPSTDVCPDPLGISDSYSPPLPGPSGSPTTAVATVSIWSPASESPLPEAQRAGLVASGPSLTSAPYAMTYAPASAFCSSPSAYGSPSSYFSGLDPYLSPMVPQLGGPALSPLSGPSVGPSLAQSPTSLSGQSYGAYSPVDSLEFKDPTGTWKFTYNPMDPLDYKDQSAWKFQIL

Q: What does the source list for CGTTTC?
A: binding signal [1]: 1.76 fold enrichment (6-mer frequency, TF over GST control); binding signal [2]: 1.68 fold enrichment (6-mer frequency, TF over GST control); binding signal [3]: 1.69 fold enrichment (6-mer frequency, TF over GST control); binding signal [4]: 1.98 fold enrichment (6-mer frequency, TF over GST control); binding signal [5]: 1.71 fold enrichment (6-mer frequency, TF over GST control); binding signal [6]: 1.83 fold enrichment (6-mer frequency, TF over GST control); binding signal [7]: 1.79 fold enrichment (6-mer frequency, TF over GST control); binding signal [8]: 1.75 fold enrichment (6-mer frequency, TF over GST control); binding signal [9]: 1.72 fold enrichment (6-mer frequency, TF over GST control); binding signal [10]: 1.98 fold enrichment (6-mer frequency, TF over GST control); binding signal [11]: 1.72 fold enrichment (6-mer frequency, TF over GST control); binding signal [12]: 1.24 fold enrichment (6-mer frequency, TF over GST control); binding signal [13]: 1.77 fold enrichment (6-mer frequency, TF over GST control); binding signal [14]: 1.8 fold enrichment (6-mer frequency, TF over GST control); binding signal [15]: 1.65 fold enrichment (6-mer frequency, TF over GST control); binding signal [16]: 1.41 fold enrichment (6-mer frequency, TF over GST control); binding signal [17]: 1.72 fold enrichment (6-mer frequency, TF over GST control); binding signal [18]: 1.06 fold enrichment (6-mer frequency, TF over GST control); binding signal [19]: 1.61 fold enrichment (6-mer frequency, TF over GST control)
